Bioassay records: PubChem, National Center for Advancing Translational Sciences (NCATS)
NS1 function inh = blocks influenza NS1 protein function; 270,000 tested, 0.4% active; AID 2326; Potency, µM (doses to about 46.1 µM); calls by dose curve; also: actives are rising curves; nearly all actives have a fitted effect of over 50% in size
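S. cerevisiae expressing influenza A NS1, grown in glucose, washed, then diluted 1:100 into pH 6.0 -URA galactose medium with 23 nl compound. Growth recovery read as OD600; NS1-free strain serves as control.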
Pf growth 96h = inhibits malaria parasite growth, 96 h; P. falciparum luciferase reporter growth, 96 h; Potency, µM (series often up to 28.7 µM), most hits filed as inhibitors; 320,000 tested, 6.9% active; AID 504834
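Erythrocytes infected with luciferase-expressing P. falciparum were dispensed at 2% hematocrit and 0.05% parasitemia (final), then incubated with compounds 96 hours at 37 C in 5% CO2. Luminescence after detection reagent addition reported growth.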
Cycloheximide cs = counter-screen hit for Shiga toxin inhibitors, cycloheximide; cell reporter, cycloheximide protein synthesis inhibition counterscreen; max response, %; 300,000 tested, 12% active; AID 2314; in the data active = max response mostly above about 13%, no sharp cut-off; inactive = mostly below about 14%; also: read at 38.3 µM for the half of the compounds with a filed dose
Pf growth 48h = inhibits P. falciparum growth in the first generation, 48 h | 310,000 tested, 5.9% active | Potency, µM (titrated, usually from 28.7 µM), most hits filed as inhibitors | P. falciparum luciferase growth in erythrocytes, 48 h
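A one-generation exposure of luciferase-tagged malaria parasites in RPMI 1640/Albumax erythrocyte culture, 37 C and 5% CO2. Inhibition is inferred from decreased luminescence after adding detection reagent.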
Shiga toxin inh = Shiga toxin inhibition; inhibition, % at 38.7 µM; Vero cells, Shiga toxin protein synthesis inhibition reporter; 290,000 tested, 9.2% active; in the data active = inhibition mostly above about 28%, no sharp cut-off; inactive = mostly below about 43%
Sm TGR inh = blocks Schistosoma mansoni thioredoxin glutathione reductase. AID 485364. purified TGR, DTNB reduction, TNB absorbance 405 nm. 360,000 tested, 3% active. Potency, µM (doses to about 114 µM), actives largely listed as inhibitors; also: nearly all actives have a fitted effect of over 60% in size
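Kinetic colorimetric format: TGR-catalysed, NADPH-driven DTNB reduction monitored via TNB absorbance. Enzyme dispensed at 20 nM; compound exposure 15 min at room temperature before reaction start.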
Of the large screens only hits and unclear results are named; the others gave an inactive call. Rows were chosen to be rich in hits. Some 21% of all compounds tested hit in one or more screens of this group. Unless noted, calls follow the shape of the dose curve; as a rule, active = well fitted curve in the direction sought with a large enough effect; inconclusive = small, poorly fitted or top-dose-only effect, or another doubt; inactive = no such curve, though single readings can be large; an effect the other way counts as inactive or inconclusive.

CC1(C)CC(=O)C=C(NCc2ccc(C(=O)O)cc2)C1	none
Cc1ccc(S(=O)(=O)N(CC(=O)Nc2cccnc2)c2ccccc2C)cc1	none
Cc1ccc(S(=O)(=O)Nc2ccc(O)c3ncccc23)cc1	Pf growth 48h inconclusive
CN1CCN([C@@H](c2ccccc2)c2ccc(Cl)cc2)CC1	none (no result: NS1 function inh, Cycloheximide cs, Shiga toxin inh, Sm TGR inh)
COc1ccc(S(=O)(=O)NCCc2sc(-c3cccnc3)nc2C)c(F)c1	none (no result: NS1 function inh, Pf growth 96h, Cycloheximide cs, Pf growth 48h, Shiga toxin inh)
CCCCCCc1nc2ccccc2c(=O)n1N	Pf growth 96h inconclusive
COc1ccc(-c2noc(-c3ccccc3F)n2)cc1	Pf growth 96h 9.28µM, Cycloheximide cs 51.4, Shiga toxin inh 91.4 (no result: Pf growth 48h)
COc1ccc(-n2ccn(CC(=O)Nc3ccccc3OC)c(=O)c2=O)cc1	none
Cc1cccc(NC(=O)c2ccc(Cl)nc2)n1	none
Cc1ccc(-c2cc(C(=O)N/N=C/c3c(C)nn(C)c3C)c3ccccc3n2)cc1C	Pf growth 96h inconclusive, Cycloheximide cs 19 (no result: Pf growth 48h)
COC(=O)c1ccc(CNC(=O)/C=C/c2cc([N+](=O)[O-])ccc2OC(F)F)cc1	none (no result: Pf growth 48h)
C#CCSc1nnc(-c2ccc(C)cc2)o1	Pf growth 96h 1.2µM, Cycloheximide cs 39, Shiga toxin inh 73
Cc1ccc(OCc2cccc(S(=O)(=O)N(C)C)c2)c([N+](=O)[O-])n1	none
N#Cc1c(NC(=S)NC(=O)Cc2cccs2)sc2c1CCCCC2	none
CCN(CC)c1ccc(NC(=O)CN(C)Cc2cccs2)cc1	Pf growth 48h inconclusive
COc1ccc(N2CCN(C(=O)c3cc4c(=O)oc5ccc(C)cc5c4s3)CC2)cc1	none (no result: NS1 function inh, Pf growth 96h, Cycloheximide cs, Pf growth 48h, Shiga toxin inh)
Fc1ccccc1-c1nc(-c2ccncc2)no1	Cycloheximide cs 23.8, Shiga toxin inh 40.7
Cc1ccc(-n2c(C)nc3cc(Cl)ccc3c2=O)nc1	Cycloheximide cs 28, Shiga toxin inh 63
CCCN(Cc1ccc(N(C)C)cc1)CC1CC1	Pf growth 96h 2.08µM (no result: Pf growth 48h)
CCCCNC(=S)N(C)/N=C/c1c(C)[nH]c2ccccc12	Pf growth 96h 11.7µM, Pf growth 48h inconclusive
COc1ccc(/C=C/C(=O)Nc2cccc(F)c2)cc1S(=O)(=O)N1CCOCC1	Pf growth 96h 6.57µM, Cycloheximide cs 27.7, Pf growth 48h inconclusive (no result: NS1 function inh)
Cc1ccc(N/C=C/C(=O)c2cccs2)cc1	Pf growth 96h inconclusive (no result: NS1 function inh)
CC(C)CCC(CCNCc1ccccn1)c1ccc(Cl)cc1 (configuration not stated)	Pf growth 96h 3.29µM, Pf growth 48h 3.29µM
COc1ccc(CCNC(=O)C(=O)NCC2OCCN2S(=O)(=O)c2ccc3c(c2)OCCO3)cc1 (configuration not stated)	Pf growth 96h inconclusive, Cycloheximide cs 34
CC(C)C(=O)Nc1nnc(S(=O)(=O)N(C)c2ccc(Cl)cc2)s1	Pf growth 96h 2.9µM
CC(=O)c1ccc(S(=O)(=O)NCCC(=O)OCC(=O)NCCc2ccccc2)cc1	none
COc1ccc(NC(=O)c2sc3nc(C)c(C(=O)Nc4ccc(C)cc4C)c(-c4sccc4C)c3c2N)cc1	none (no result: NS1 function inh, Pf growth 96h, Cycloheximide cs, Pf growth 48h, Shiga toxin inh)
COc1ccc(-c2cc(C(=O)N3CCN(c4ncccn4)CC3)c3ccccc3n2)cc1	none (no result: NS1 function inh, Cycloheximide cs, Shiga toxin inh)
Cc1ccc(/C(N)=N/OC(=O)c2cccc(Cn3cc(C(F)(F)F)ccc3=O)c2)cc1	Pf growth 96h inconclusive, Pf growth 48h inconclusive
Cc1sc(-n2cccc2)c(C(C)NC(=O)Nc2cccc(C(F)(F)F)c2)c1C (configuration not stated)	none (no result: NS1 function inh, Pf growth 96h, Cycloheximide cs, Pf growth 48h, Shiga toxin inh)
Cc1ccc(-c2nnn3c2nc(Cl)c2ccccc23)cc1	none (no result: NS1 function inh)
O=C1C(=O)N(C2CCS(=O)(=O)C2)C(c2cccc(O)c2)/C1=C(/O)c1ccc(Cl)cc1 (configuration not stated)	Sm TGR inh 56.2µM
O=c1c(-c2nc3ccccc3s2)cccn1Cc1ccccc1	Cycloheximide cs 51.2, Shiga toxin inh 101.7
c1ccc(CNc2cnccn2)cc1	Sm TGR inh inconclusive
COc1ccc(CCCC(=O)N/N=C/c2cccc(OC)c2O)cc1C	Cycloheximide cs 28.2, Shiga toxin inh 52.3
CCCOC(=O)c1c(N)n(Cc2cccs2)c2nc3ccccc3nc12	Pf growth 96h 7.4µM (no result: Pf growth 48h)
COc1ccc(CNC(=O)c2cc3c(s2)CN(Cc2ccccc2)C3)cc1	Pf growth 48h inconclusive (no result: NS1 function inh)
CC1CCc2c(sc3nc(CSc4nnnn4C)[nH]c(=O)c23)C1 (configuration not stated)	Cycloheximide cs 18
C#CCOCCOCCOCCNc1nc(N2CCN(C(=O)CCCCCCCCCCNC(=O)Cn3cc(CCCCCN)nn3)CC2)nc(N2CCN(C(=O)CCCCCCCCCCNC(=O)Cn3cc(C[C@@H](C)O)nn3)CC2)n1	Pf growth 96h 0.294µM, Pf growth 48h 0.329µM (no result: NS1 function inh, Cycloheximide cs, Shiga toxin inh)
O=C(Nc1cccs1)OCCN1CCN(Cc2ccccc2)CCC1=O	none
Cc1ccc(C(c2sc3nc(-c4ccco4)nn3c2O)N2CCOCC2)cc1 (configuration not stated)	none (no result: NS1 function inh, Pf growth 96h, Cycloheximide cs, Pf growth 48h, Shiga toxin inh)
